L929 necroptosis: L929 zVAD cell death inhibition; L929 zVAD necroptosis rescue, ATP luminescence, 24 h; with zVAD 60 µM; viability rescue, % at 10 µM; 0.38% of 220,000 active; AID 1377;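 active = activation, scaled between plate controls, above about 75%, limit read from the data; inactive = activation under that limit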;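 also: 0% = zVAD with DMSO and 100% = DMSO alone without zVAD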
Hsp70 activator: Hsp70 transcriptional activation, primary screen; 0.04% of 200,000 active; HeLa Hsp70 promoter luciferase reporter, luminescence; scaled: vehicle 0, proteasome-inhibitor control 100%; activation, % at 10 µM;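 active = activation above the mean across all tested compounds plus 3 SD, cutoff set per campaign, cut at about 5.5% in these data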;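 also: 100% = MG132 at 30 µM as the positive control and 0% = DMSO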
TNF necrop inh: inhibitors of TNF-alpha induced necroptosis in Jurkat FADD-/- cells. Jurkat FADD-/- TNF necroptosis rescue, ATP luminescence, 24 h; 0 = TNF only, 100 = no-TNF cells. activation (protection from cell death), % at 10 µM. 0.068% of 220,000 active. AID 463075;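 active = activation, meaning protection from cell death, of at least 50% relative to plate controls; inactive = activation below 50%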;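 also: necroptosis triggered by 40 ng/mL TNF-alpha added together with compound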
HSF1 activator: increases HSF-1 driven luciferase reporter signal | NIH3T3-HGL HSF-1 luciferase reporter, MG132, 8 h; 100% = twice DMSO control signal | activation, % at 9 µM | 1.7% of 300,000 active | AID 504408;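 active = mean replicate activation of at least 50% with a set share of replicates each reaching 50%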;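 also: 0% = median of the neutral control wells and 100% = twice that signal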
* marks the source's active call; other numbers are inactive results; · = not tested or not shown. Only some compounds are listed: those with a hit (about 1.9% of all), similar ones and a draw of the others.

SMILES	L929 necroptosis	Hsp70 activator	TNF necrop inh	HSF1 activator
CCN(CC(=O)Nc1ccccc1OC)C(=O)c1ccc(N(C)S(=O)(=O)c2ccc(C)cc2)cc1	·	·	·	7.4
Nc1nc2c(s1)CCc1c-2cnn1-c1ccccc1	3.0	0.3	-5.7	71.5*
COc1ccccc1C(=O)Nc1cc(Cl)ccc1O	-0.2	-0.1	5.1	65.2*
Cn1c(-c2ccc(F)cc2)cnc1SCC(=O)N1CCCc2ccccc21	-0.2	-0.2	2.0	20.4
CCCCOCCCN1CC(=O)N2[C@@H](Cc3c([nH]c4ccccc34)C2(C)C)C1=O	·	·	·	69.7*
S=C(c1cn(Cc2ccccc2)c2ccccc12)N1CCOCC1	-1.3	0.5	-0.5	10.1
O=C(/C=C/NNC(=O)c1ccccc1)c1ccc(Br)cc1	1.4	-0.1	6.2	60.3*
Cc1ccccc1C(=O)NCCOc1ccccc1Cl	·	·	·	69.6*
O=S(=O)(Cc1cc(-c2ccccc2Cl)no1)c1ccccc1	3.9	0.3	1.2	71.5*
COc1ccc(CCNc2cc(C)nc3c(-c4ccccc4)cnn23)cc1OC	2.0	-0.3	3.5	-0.3
CS(=O)(=O)c1ccc(C(=O)OCC(=O)NC(=O)C2CCCCC2)cc1[N+](=O)[O-]	2.1	-0.2	-5.4	69.5*
COc1cccc(NC(=O)c2cc3cccc(OC)c3o/c2=N\O)c1	·	·	·	59.4*
Cc1ccc(NC(=O)c2cc3ccccc3oc2=N)cc1	·	·	·	-32.9
Cc1c(Cl)cccc1NC(=O)c1cc(-c2ccccc2O)n[nH]1	-0.6	-0.2	-3.8	86.7*
O=C(O)COn1c(-c2ccc(Cl)cc2)nc2ccc(Cl)cc21	-0.1	0.1	0.1	92.1*
O=C(Nc1ccncc1)c1cc2ccccc2cc1O	·	·	·	261.4*
Cc1cc(C)c(OCCNC(=O)c2ccccc2Sc2ccccc2C#N)c(C)c1	0.0	-0.4	3.1	26.2
CCOC(=O)c1sc(NC(=O)Nc2ccc(Cl)cc2)nc1C	4.6	-0.3	-3.0	44.6
CCN1C(=O)C(C(=O)c2ccccc2)SC1=S (centres undefined)	1.0	0.1	0.7	37.6
Nc1nnc(SCc2ccc(Cl)cc2)s1	31.8	0.2	12.9	27.4
O=C(COc1ccccc1Cl)NC(=O)NC1CCCC1	0.8	-0.2	57.4*	·
Cc1cc(=O)oc2cc(NC(=O)c3ccccc3C(=O)O)ccc12	·	·	·	46.3
Cc1cc(NC2CCCC2)n2nc(C)c(-c3ccccc3)c2n1	·	·	·	52.1*
CC1CCN(C(=O)CCCOc2cc(=O)n(C)c3ccccc23)CC1	0.0	-0.2	-4.4	74.9*
O=C1c2ccccc2C(=O)N1CCc1csc(-c2cccc(Cl)c2)n1	-0.1	-0.4	-3.7	-50.9
SMILES	L929 necroptosis	Hsp70 activator	TNF necrop inh	HSF1 activator
Cc1cccc(-c2nc3c(s2)CCc2onc(-c4ccc(Br)cc4)c2-3)c1	·	·	·	7.0
CC(C)(C)c1ccc(C(=O)CC(Sc2ccc(Cl)cc2)C(=O)O)cc1 (centres undefined)	-1.1	0.0	-11.9	55.6*
Cc1ccc(CNC(=O)c2cc3c(C)nc4ccccc4c3o2)cc1	1.2	-0.5	-4.2	7.3
CC1=NNC(=O)/C1=C\c1cn(-c2ccccc2)nc1-c1ccc(F)cc1	-1.5	0.3	-13.1	146.1*
CCN(Cc1ccncc1)C(=O)c1cc(Br)cc(Br)c1O	-1.6	0.1	0.0	51.1*
CCN(CC)C(=O)CCCC(=O)N(CC)CC	0.6	0.0	-0.1	0.9
CCOC(=O)CC(=O)CSc1[nH]c(=O)cc(C)c1C#N	0.4	1.7	-0.3	1.0
O=C(Nc1cccc(-c2ccc(N3CCOCC3)nn2)c1)c1ccc(Cl)cc1	·	·	·	25.5
COc1cccc(C2Nc3ccccc3C(=O)N2c2ccc(F)cc2)c1O (centres undefined)	·	·	·	67.4*
O=[N+]([O-])c1ccc(-c2cn(-c3ccccc3)c(=S)[nH]2)cc1	0.4	2.6	2.7	29.6
CCOC(=O)CCCNC(=O)CSc1nc2ccc(OCC)cc2[nH]1	2.4	0.0	-0.1	-12.6
CN(Cc1ccccc1)c1nc(N)c([N+](=O)[O-])c(NCc2ccccc2)n1	0.2	-0.2	-1.9	67.1*
Cc1nc2ccccc2c2oc(C(=O)NCc3ccccn3)cc12	-0.1	-0.1	-2.0	52.2*
CCN(CC)CCNC(=O)c1ccc2c(c1)ncn2C1CCCCC1	93.2*	-0.7	-0.3	10.9
CC(C)C(=O)Nc1cccc(NC(=S)NC(=O)c2ccccc2Cl)c1	-0.1	0.4	-7.3	20.1
COc1ccc(OCC(=O)NNC(=S)NC(=O)c2ccc(Br)o2)cc1	·	·	·	5.2
Cc1cc(Cl)ccc1NC(=O)C1COc2ccccc2O1 (centres undefined)	·	·	·	52.8*
O=C(O)c1cc(NC(=O)c2ccccc2[N+](=O)[O-])ccc1O	5.1	0.0	-0.7	-1.0
Cc1sc(NC(=O)c2ccco2)nc1-c1ccccc1	64.0	2.4	-3.6	89.9*
O=C(N/N=C/c1ccc(Br)s1)c1c[nH]c2ccccc12	6.0	-0.1	-0.6	56.2*
COc1cccc(CN(C)Cc2c(O)ccc3ccccc23)c1	·	·	·	97.4*
CCC(=O)Nc1ccccc1C(=O)NC1CCCCC1	-0.7	0.0	0.2	-13.9
Cc1cccc2cc(C#N)c(SCC(=O)Nc3ccccc3N3CCOCC3)nc12	-0.7	-0.4	2.6	-13.0
O=C(NC(=S)Nc1cccc2cccnc12)c1cccs1	1.5	-0.1	0.0	155.8*
Cn1c(-c2ccccc2)cnc1SCc1nc2ccccc2c(=O)[nH]1	0.1	0.2	-3.3	104.3*
SMILES	L929 necroptosis	Hsp70 activator	TNF necrop inh	HSF1 activator
COc1cccc(NC(=O)Cn2nnc(C(=O)Nc3ccccc3)c2N)c1	4.5	-0.2	1.2	-11.1
O=C(c1ccc(F)cc1)N1CCN(c2cc(N3CCCCC3)c(F)cc2[N+](=O)[O-])CC1	0.3	-0.2	-7.8	5.9
COc1ccc2o/c(=N/NC(=O)c3cccs3)c(C(N)=O)cc2c1	0.7	0.0	0.0	56.3*
O=C(Nc1ccc(F)c(Cl)c1)C1CC2CCC1C2 (centres undefined)	·	·	·	70.0*
O=c1oc2c(O)cccc2cc1-c1nc2ccccc2[nH]1	·	·	·	41.7
COc1ccc(N2CC(NC(=O)NCCC(C)C)CC2=O)cc1 (centres undefined)	1.0	-0.4	-0.5	-1.7
Cc1oncc1C(=O)Nc1cccc2ccccc12	·	·	·	4.4
C(=C\c1ccccc1)/CSc1ccccn1	0.1	0.1	0.3	129.9*
COc1ccc2c(c1)Cc1sc(NC(=O)c3ccco3)nc1-2	0.5	1.3	-1.4	76.5*
CCC(C)c1ccccc1NC(=O)c1cc(C)no1 (centres undefined)	·	·	·	59.4*
CCOC(=O)c1c(C)[nH]c(-c2csc(N)n2)c1C	2.2	-0.1	-10.2	·
CCC1C/C(=C\c2cccnc2)C(=O)/C(=C/c2cccnc2)C1 (centres undefined)	2.0	24.9*	24.3	·
COc1ccc2nc(COC(=O)c3cccc([N+](=O)[O-])c3)c(C(C)=O)[n+]([O-])c2c1	-0.4	·	0.0	-3.5
Cc1ccc(/C=N/Nc2ncnc3nc[nH]c23)cc1	71.4	·	-6.6	6.7
CCCCNC(=S)NNC(=O)c1csc2ccccc12	-1.1	0.1	0.6	130.7*
Cc1ccc2c(CN(C)Cc3cccc(F)c3)cc(=O)oc2c1C	·	·	·	30.0
